Experimental data from PubChem BioAssay.
A number with no mark means an inactive call. No rule for the calls is given here.

target: Pantothenate synthetase (Mycobacterium tuberculosis (strain ATCC 25618 / H37Rv)) (UniProt P9WIL5); assay: Recombinant Mtb pantothenate synthetase (PanC) inhibitors, coupled enzyme, confirmatory (AID 375); settings: coupled enzyme assay; at 10 µM, hits give high values;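 also: 0% = full reaction with vehicle and 100% = no enzyme background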
Sequence (P9WIL5 whole entry, looked up): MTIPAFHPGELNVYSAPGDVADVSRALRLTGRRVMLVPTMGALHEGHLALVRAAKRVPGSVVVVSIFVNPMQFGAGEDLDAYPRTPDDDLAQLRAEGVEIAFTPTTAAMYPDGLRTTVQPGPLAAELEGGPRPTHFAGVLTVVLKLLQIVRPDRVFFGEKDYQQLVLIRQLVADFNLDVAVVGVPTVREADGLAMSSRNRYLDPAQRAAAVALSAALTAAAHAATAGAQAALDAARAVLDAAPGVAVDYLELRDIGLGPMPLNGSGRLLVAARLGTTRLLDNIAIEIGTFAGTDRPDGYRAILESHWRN

| Compound | inhibition [%] |
| --- | --- |
| Cc1cc(C)n(-c2nc3c(c(=O)n(Cc4ccc(Cl)c(Cl)c4)c(=O)n3C)n2C)n1 | 1 |
| O=C1C2CC=C(Cl)CC2C(=O)N1c1ncn[nH]1 (stereo not drawn) | 0 |
| COCCNC(=O)CCc1nc(-c2ccccc2)no1 | 0 |
| COC(=O)c1nc2n(n1)C(c1ccc(OC)c(OC)c1)C(C(=O)OC1CCCCC1)=C(C)N2 (stereo not drawn) | 0 |
| COc1ccc(-c2cc(C(=O)NCCc3ccccc3)no2)cc1OC | 4 |
| COCCCn1c(SCC(=O)Nc2cccc(C)n2)nnc1-c1ccco1 | 0 |
| CC(=O)N1CCN(c2ccc(S(=O)(=O)N3CCCCC3)cn2)CC1 | 0 |
| CCCCCCn1c(CN2CCN(Cc3ccccc3)CC2)nc2c1c(=O)n(C)c(=O)n2C | 10 |
| c1ccc(OCc2nc3ccccc3[nH]2)cc1 | 0 |
| O=C(O)COc1cccc(NC(=O)C2CCCO2)c1 (stereo not drawn) | 0 |
| O=C(O)c1ccccc1C(=O)Nc1ccccc1 | 0 |
| CC(C)C(c1nnnn1C1CCCC1)N1CCCc2ccccc21 (stereo not drawn) | 0 |
| COc1cc(C(=O)OCC(=O)N(C)Cc2ccccc2)cc(OC)c1OC | 0 |
| COc1ccc(OC)c(C2=Nn3c(nnc3C3CCCCC3)SC2)c1 | 0 |
| C/C(Nc1cccc(F)c1)=C(/C#N)C(N)=O | 3 |
| CCOC(=O)CCCn1nc(C)n2c(cc3sccc32)c1=O | 5 |
| COc1ccc(C2CC(=O)C(C=NCCCN3CCOCC3)=C(O)C2)cc1 (stereo not drawn) | 0 |
| CCC(C)(C(=O)NC1CCCCC1)N(Cc1ccco1)C(=O)c1cnccn1 (stereo not drawn) | 3 |
